Most compounds without a hit are left out; they make up all but 4.1% or so of the library.
tim10-1 inh – growth inhibitors of tim10-1 mutant yeast | S. cerevisiae tim10-1 ts strain growth, BacTiter-Glo, 24 h | inhibition, % at 20 µM | hit rate 2.2% among 330,000;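 active means inhibition of at least 40%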;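 further: mutant grown at 25 °C; 0% = DMSO wells with yeast and 100% = wells holding no yeast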
TIM10 inh – growth inhibitors of TIM10 yeast strain. hit rate 1.4% among 330,000. S. cerevisiae TIM10 strain growth, BacTiter-Glo luminescence, 24 h. AID 463195. inhibition, % at 10 µM;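 active means inhibition of 40% or more at the single tested concentration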;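 further: wild-type TIM10 isogenic control strain grown at permissive 25 °C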
NLRP3 yeast inh – blocks the NALP3 inflammasome reconstituted in yeast. inhibition, % at 10 µM. hit rate 0.39% among 330,000. Yeast reconstituted NLRP3/ASC/caspase-1, beta-gal luminescence, 24 h;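 active means inhibition of 50% or more; inactive means inhibition below 50%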;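 further: plate controls were induced DMSO wells for no effect and uninduced yeast grown without galactose for full effect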
tim23-1 inh – tim23-1 yeast growth inhibition; S. cerevisiae tim23-1 growth, BacTiter-Glo luminescence, 24 h; inhibition, % at 20 µM; hit rate 1.3% among 330,000;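 active means growth inhibition of the mutant yeast at or above 50%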;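 further: temperature-sensitive mutant grown at 25 °C; plate controls were DMSO-treated mutant yeast for no effect and medium wells lacking yeast for full effect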
NALP1 inh – NALP1 inhibition. hit rate 0.61% among 280,000. AID 2071. S. cerevisiae NALP1/ASC/caspase-1 growth, X-gal OD620, 72 h. inhibition, % at 10 µM; in the data active means inhibition mostly above about 24%, no sharp cut-off; inactive means mostly below about 32%
tim23-1 conf – confirmation of tim23-1 mutant yeast growth inhibitors | shares compounds with tim23-1 inh | S. cerevisiae tim23-1 growth, BacTiter-Glo luminescence, 24 h | inhibition, % at 20 µM | hit rate 83% among 4,400;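 active means inhibition above about 39% in either of two replicate wells at 20 µM, limit read from the data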;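 further: temperature-sensitive tim23-1 mutant grown at 25 °C; 0% = DMSO wells with yeast and 100% = medium wells without yeast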
Numbers without * were called inactive.

`Brc1ccc(-c2csc(Nc3nc(-c4ccc(Br)cc4)cs3)n2)cc1` gave tim10-1 inh 12.5, TIM10 inh 8.4, NLRP3 yeast inh 5.7, tim23-1 inh 53.4*, NALP1 inh 5.3 and tim23-1 conf 12.3.
CCSc1ccc([C@@H]2[C@H]3C(=O)N(CC)C(=O)[C@H]3[C@]3(C(=O)OC)CCCCN23)cc1 was read as tim10-1 inh 27.1, TIM10 inh 19.5, NLRP3 yeast inh 20.8, tim23-1 inh 81.0* and tim23-1 conf 44.6*.
Screening O=C(COc1ccc2c(c1)OCO2)Nc1nncs1 returned tim10-1 inh 12.2, TIM10 inh 0.0, NLRP3 yeast inh -0.4, tim23-1 inh 18.2 and NALP1 inh 10.4.
Screening O=c1[nH]c2ccccc2nc1-c1ccccc1 returned tim10-1 inh -14.6, TIM10 inh 7.8, NLRP3 yeast inh 31.0, tim23-1 inh 15.9 and NALP1 inh 10.9.
Cc1ccccc1[C@@]1(C)ON(c2ccccc2C(F)(F)F)C1=O was read as tim10-1 inh 9.4, TIM10 inh 32.8, NLRP3 yeast inh 16.4, tim23-1 inh 55.5* and tim23-1 conf 45.9*.
For O=C(Nc1cccc(F)c1)c1cccnc1NCCc1ccccc1 the results were tim10-1 inh 21.1, TIM10 inh 20.2, NLRP3 yeast inh 3.5, tim23-1 inh 53.7*, NALP1 inh 22.3 and tim23-1 conf 54.0*.
COC(=O)C(CO)Nc1ncnc2onc(-c3ccc(F)cc3)c12 (stereo unspecified) was read as tim10-1 inh 13.6, TIM10 inh -18.7, NLRP3 yeast inh 0.7, tim23-1 inh 0.7 and NALP1 inh 5.4.
`O=C(/C=C/c1ccc2c(c1)OCO2)c1ccccn1` gave tim10-1 inh 32.0, TIM10 inh 21.8, NLRP3 yeast inh 8.3, tim23-1 inh 56.0* and tim23-1 conf 43.5*.
`COc1cccc(NC(=O)CN(C)C(=O)CC(NC(=O)c2ccccc2Cl)c2ccccc2)c1` (stereo unspecified) gave tim10-1 inh 0.2, TIM10 inh -3.7, NLRP3 yeast inh 6.8 and tim23-1 inh -7.2.
Screening Cc1cc(=O)oc2c1c(C(F)(F)F)nn2-c1ccccc1 returned tim10-1 inh 26.3, TIM10 inh 25.3, NLRP3 yeast inh -41.7, tim23-1 inh 50.2*, NALP1 inh -5.0 and tim23-1 conf 54.9*.
Screening Cc1ccc2[nH]cc(S(=O)(=O)c3ccc(C)c(C)c3)c(=O)c2c1 returned tim10-1 inh -8.1, TIM10 inh 4.5, NLRP3 yeast inh -7.6, tim23-1 inh 4.6 and NALP1 inh 8.8.
Screening Cc1ccc(/C=N/NC(=O)c2csc3c2CCCC3)cc1 returned tim10-1 inh 35.4, TIM10 inh 22.2, NLRP3 yeast inh 32.5, tim23-1 inh 63.4*, NALP1 inh 18.1 and tim23-1 conf 59.4*.
For CCOc1ccccc1NC(=O)C(NC(=O)C1CCC(C)CC1)C(C)C (stereo unspecified) the results were tim10-1 inh 14.7, TIM10 inh -1.0, NLRP3 yeast inh 7.7, tim23-1 inh 9.8 and NALP1 inh 6.1.
CC(C)Oc1cc(O)c2c(=O)c(-c3ccc(O)cc3)coc2c1 was read as tim10-1 inh 37.0, TIM10 inh 22.0, NLRP3 yeast inh 14.5, tim23-1 inh 56.9*, NALP1 inh 34.1 and tim23-1 conf 61.3*.
Screening COc1ccc(C(=O)Cn2nnc(-c3ccccc3NC(=O)c3ccco3)n2)cc1 returned tim10-1 inh 0.6, TIM10 inh 12.4, NLRP3 yeast inh -4.1, tim23-1 inh -8.0 and NALP1 inh 21.6.
Screening CCOC(=O)c1c(C)oc2c1c(C(c1cccnc1)N1CCCCC1)c(O)c1ccccc12 (stereo unspecified) returned tim10-1 inh 25.8, TIM10 inh 18.4, NLRP3 yeast inh 11.0, tim23-1 inh 50.1*, NALP1 inh 10.4 and tim23-1 conf 44.7*.
For Cc1cc(C(F)(F)F)c2sc(N)nc2n1 the results were tim10-1 inh -5.9, TIM10 inh -17.0, NLRP3 yeast inh 4.8, tim23-1 inh 6.6 and NALP1 inh 14.2.
Screening COc1ccc(CC(=O)Nc2cc(Cl)ccc2C(=O)O)cc1 returned tim10-1 inh -2.4, TIM10 inh 6.5, NLRP3 yeast inh 16.9, tim23-1 inh 11.3 and NALP1 inh 0.4.
Screening CN(C(=S)NC(=O)c1ccccc1Br)C1CCCCC1 returned tim10-1 inh 39.9, TIM10 inh 27.6, NLRP3 yeast inh -11.4, tim23-1 inh 50.2*, NALP1 inh 0.1 and tim23-1 conf 34.5.
